Source: PubChem BioAssay AID1645879 (National Center for Advancing Translational Sciences (NCATS), 2021)
Results filed as inconclusive are left out. A call without a number means that no potency is given here. The source made the active and inactive calls. Calls follow the shape of the dose curve; as a rule, active = well fitted inhibition curve with a large enough effect; inconclusive = small, poorly fitted or top-dose-only effect; inactive = no such curve, though single readings can be large or run the other way.

experiment: Counterscreen qHTS assay for inhibitors of N-terminal methyltransferase 1 (NTMT1): SPKRIA Counterscreen Assay; details: biochemical qHTS; series mostly up to 99.2 µM
Description: Assay Submitter (PI): Rong Huang Ph.D,
Purdue University, West Lafayette, IN 47907
The N-terminal methytransferase 1 is the first methyltransferase that methylates protein alpha-N-amines and plays an important role in regulating cell mitosis, chromatin interactions and DNA repair. It is observed to be over-expressed in various cancer patient tissues like malignant melanoma and colorectal cancer tissues. Knockdown of NTMT1 in cancer cells causes cell mitotic defects and enhances sensitivity to DNA damaging chemotherapeutics. […] These critical cellular processes in which NTMT1 is implicated, coupled with emerging links to cellular dysfunction, strengthen the inference that NTMT1 is a compelling novel anticancer target. Progress have been made in understanding the molecular properties of NTMT1 and the biological consequences of protein alpha-N-terminal methylation, but there are no specific small molecule probes available for NTMT1 to fully characterize its MTase activity. To address this unmet need, a panel of assay is created and established to enable quantitative high-throughput screening (qHTS) for novel, potent, and selective small molecule NTMT1 inhibitors. Two orthogonal qHTS that use different reagents (ThioGlo vs. MTaseGlo) are developed for primary robotic screening against the NCATS chemical library of more than 400,000 small molecules. Identified inhibitors are reacquired, validated, and further characterized.
MTaseGlo Assay is a luminescence screen that measure the activity of methyltransferases based on the reaction product S-adenosyl homocysteine (SAH). The substrate SAM is converted to SAH upon enzyme activation. MTase-Glo reagent and detection solution convert SAH to ATP and measure the light from the luciferase reaction. Nicotinamide N-methyltransferase (NNMT) is a cystolic enzyme that catalyzes the transfer of a methyl group from the co-factor SAM onto the substrate, nicotinamide (NA) to form 1-methyl-nicotinamide (MNA) and SAH. NNMT MTaseGlo assay is used as a counterscreen to evaluate selectivity of identified inhibitors.
SPKRIA and Ac-RCC-10 control is provided by the Huang laboratory.
PROTOCOL TABLE; SEQUENCE No. (e.g., 1, 2, 3, etc.); […] (e.g., Cells, Incubation, Reagent, etc.); VALUE; DESCRIPTION
1; Reagent; 3 uL; dispense assay buffer.
2; Compound; 23 nL; pin compounds and control into the assay plate.
3; Time; 15 min; room temperature incubation.
4; Reagent; 1 uL; dispensed [4x] substrate or buffer.
5; Time; 30 min; incubate at room temperature.
6; Reagent; 1 uL; dispense MTase-Glo Reagent (R).
7; Time; 30 min; incubate at room temperature.
8; Reagent; 5 uL; dispense [1x] MTase-Glo Detection Solution to allow for ADP to be converted to ATP.
9; Centrifugation; 1,000 RPMs; assay plates were centrifuged.
10; Incubation; 30 min; room temperature.
11; Detection; Luminescence; ViewLux plate reader (clear filter, 10 second exposure).
NOTES (numbers refer to Sequence numbers above; values are from representative experiments)
1; Dispense the assay buffer into Greiner 1536-well black / solid bottom assay plate (Greiner Bio One, Monroe, NC).
2; Pin control inhibitor Ac-RCC1-10 at a final concentration range of 234 nM to 143 uM using a Wako Pin Tool (Wako Automation USA) equipped with a 1536-slotted pin array (Wako Automation, Richmond, VA). Pin compound library into the assay plates (columns 5 - 48) at a final concentration range of 97 nM to 250 uM.
3; Incubate the assay plates at room temperature.
4; Dispense 1 uL of substrate SPKRIA solution (final concentration 1 uM) or 1 uL buffer was added to the wells bringing the final assay volume to 4uL. The assay plate was covered with metal lids.
5; Incubate the assay plate at room temperature.
6; Dispense 1 uL of 5x MTase-Glo Reagent in the assay plate.
7; Incubate at room temperature to allow for SAH to be converted to ADP
8; Dispense 5 uL of 5x MTase-Glo Detection Solution in the assay plate to allow for ADP to be converted to ATP.
9; Assay plates were centrifuged for 15 seconds.
[…]

Row | Compound | Potency
1 | O=C(Nc1nc2c(s1)CCCC2)c1ccccc1F | 39.8 µM (active)
2 | O=c1cc(-c2ccccc2)oc2ccc(O)cc12 | 31.6 µM (active)
3 | COCCCNC(=O)CSc1c2c(nc3ccc(Cl)cc13)CCCC2 | inactive
4 | COc1cc2c(cc1O)CC[C@H]1[C@@H]2CC[C@]2(C)[C@H](O)CC[C@@H]12 | 50.1 µM (active)
5 | O=C(Nc1noc2ccccc12)c1ccc(F)cc1 | 39.8 µM (active)
6 | Cc1ccc2nc(-c3ccc(O)cc3)c(Nc3ccc(Cl)cc3)n2c1 | inactive
7 | NC(=O)C1CCN(c2nc(-c3ccccc3Cl)cs2)CC1 | inactive
8 | Cc1c(Cl)cccc1Nc1nn2c(=O)c3ccccc3nc2s1 | inactive
9 | C[C@]12CCC3=C4CCC(=O)C=C4CC[C@H]3[C@@H]1CC[C@@]2(O)CC#N | inactive
10 | CC(C)c1ccc(Nc2ncnc3c2nc2n3CCCC2)cc1 | 50.1 µM (active)
11 | CC(=O)C1CCC2C3CCC4=CC(=O)CCC4(C)C3CCC12C (stereo not given) | inactive
12 | O=C(O)c1ccc(-c2noc(-c3cccc(Cl)c3)n2)cc1 | inactive
13 | NC(=O)C1CCN(c2nc(-c3ccc(F)cc3)cs2)CC1 | 44.7 µM (active)
14 | Cc1cc(C)n2c(Nc3c(C)cccc3C)c(-c3ccsc3)nc2n1 | inactive
15 | CCCn1c(/C=C/c2ccccc2)nc2ccccc21 | inactive
16 | Nc1ccc2nc(-c3ccc(O)cc3)sc2c1 | 44.7 µM (active)
17 | COc1cc2ncnc(Nc3cccc(Cl)c3)c2cc1OC | 22.4 µM (active)
18 | COc1cc(/C=C\c2ccc(O)cc2)cc(OC)c1 | inactive
19 | CC(=O)Nc1sc2c(c1-c1ccc3scnc3c1)CCNC2 | inactive
20 | COc1ccc(C(=O)Nc2noc3ccccc23)cc1 | 39.8 µM (active)

Row | Compound | Potency
21 | NC(=O)c1ncn([C@@H]2O[C@H](CO)[C@@H](O)[C@H]2O)c1N | inactive
22 | Cc1c(Cl)ccc2sc(N3CCN(C(=O)C4CC4)CC3)nc12 | inactive
23 | Cc1cc(C)nc(NC(=S)N2CCN(c3ccccn3)CC2)c1 | inactive
24 | NC(=O)C1CCN(c2nc(-c3ccc4c(c3)CCO4)cs2)CC1 | inactive
25 | Cc1cc2c(s1)c1cnn(Cc3cccc(F)c3)c(=O)c1n2C | inactive
26 | C1CCC(C(CC2CCCCN2)C2CCCCC2)CC1 (stereo not given) | inactive
27 | CC(C)(C)c1ccc(-c2csc(N3CCC(C(N)=O)CC3)n2)cc1 | inactive
28 | Cc1ccc(-n2ncc3c(NCCCN(C)C)ncnc32)cc1Cl | 44.7 µM (active)
29 | CC(C)=CCC/C(C)=C/CC/C(C)=C/CSc1ccccc1C(=O)O | inactive
30 | O=c1c2cc3c(cc2nc2sc(Nc4ccccc4)nn12)OCO3 | inactive
31 | Oc1ccc(Cl)cc1Nc1nc2ccccc2n2cnnc12 | inactive
32 | CCCNC(=O)CSc1c(CCC)cnc2c1c(=O)n(C)c(=O)n2C | inactive
33 | CN(C)CCC=C1c2ccccc2C=Cc2ccccc21 | inactive
34 | CC[C@H](c1ccc(O)cc1)[C@@H](CC)c1ccc(O)cc1 | inactive
35 | OCc1cccc(-c2noc(-c3ccccc3F)n2)c1 | inactive
36 | Clc1ccc2ncc(-c3cccc(NC4CCNC4)n3)n2c1 (stereo not given) | inactive
37 | COc1cccc(C(=O)Nc2nc3c(s2)CCCC3)c1 | 50.1 µM (active)
38 | Nc1nc2c(s1)C(c1ccccc1Cl)CC(=O)N2 (stereo not given) | inactive
39 | Oc1ccc(-c2nc(-c3ccc(F)cc3)c(-c3ccncc3)[nH]2)cc1 | 44.7 µM (active)
40 | Cc1ccc(-n2ncc3c(NCCO)ncnc32)cc1Cl | 31.6 µM (active)
